Screening data deposited in PubChem BioAssay by Broad Institute.
Vif imaging = HIV Vif self-association inhibitors, primary screen, imaging, HEK293T, single point; AID 602346, 2012; 340,000 tested, 0.35% active; HEK293T cells, Vif self-association by quenched fluorescence, 24 h; inhibition, % at 7.49 µM; in the data active means inhibition above about 50%, passing the limit was not always enough
esBAF inh = Bmi1 luciferase reporter increase in mESCs, primary screen, esBAF inhibitor project, mouse ES cells, Bmi1 luciferase knock-in, single point; 24 h; 100% = twice the neutral-well signal; reporter increase, % at 12.5 µM; 350,000 tested, 2% active; AID 602393, 2012; in the data active means activation above about 40%;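 further: 0% = median of the plate's neutral control wells and 100% = double that signal; a rise in the Bmi1 reporter signal indicates esBAF inhibition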
HSF-1 act = HSF-1 activators, primary screen, NIH3T3-HGL cells, MG132 stress, luminescence, single point | NIH3T3-HGL HSF-1 luciferase reporter, 8 h; 100% = twice DMSO control signal | activation, % at 9 µM | 300,000 tested, 1.7% active;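 active means mean replicate activation of at least 50% with a set share of replicates each reaching 50%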;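 further: 0% = median of the neutral control wells and 100% = twice that signal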
HSF1 inh = HSF1 inhibitors in luciferase reporter cells, primary screen, cell-based, NIH3T3, luminescence. NIH3T3-HGL HSE-luciferase, MG132-induced, luminescence 8 h; stronger effect = lower value. AID 2098, 2009. 300,000 tested, 0.77% active. activity change, negative = inhibition, % at 7.5 µM (by protocol);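 active means more than half of replicate wells show activity change below -50%, luminescence cut by over half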;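 further: luciferase reports HSF-1 transcriptional activity via heat shock element; 0% = median of DMSO wells and -100% = zero luminescence signal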
An asterisk follows results filed as active; ? = inconclusive; / = not tested or not shown. An excerpt weighted towards active compounds, which were near 3.4% of everything screened.

SMILES | Vif imaging | esBAF inh | HSF-1 act | HSF1 inh
Cc1ccc(Nc2nc(CSc3nnnn3-c3ccccc3)cs2)cc1 | -2 | 2 | 70* | 31
COc1ccc(C2C(C(C)=O)=C(O)C(=O)N2c2ccccn2)cc1 (centres undefined) | -2 | 17 | 15 | -1
COc1ccc(-c2csc(C(O)c3cccc(OC)c3)n2)cc1 (centres undefined) | -23 | 11 | / | /
O=C1C(Nc2ccccc2)=C(NS(=O)(=O)c2ccccc2)C(=O)c2ccccc21 | -12 | / | 60* | 33
CC(=O)[C@@]1(O)Cc2c(O)c3c(c(O)c2[C@H](O[C@H]2C[C@H](N)[C@H](O)[C@H](C)O2)C1)C(=O)c1ccccc1C3=O | 66* | -82 | / | /
CCCCNC1C(CC)C(CCC)C(C#N)(C#N)C1(C#N)C#N (centres undefined) | 3 | 12 | 118* | 84
CC(=O)c1cccc(NC(=S)NC(=O)c2cccc(C)c2)c1 | 0 | / | 64* | 24
OC(c1ccccc1)c1nc(-c2cccs2)cs1 (centres undefined) | 11 | 49* | / | /
Cn1ccc2cc(NC(=O)Nc3cccnc3)ccc21 | 6 | 56* | 1 | 0
COc1ccc(-c2noc(-c3cccc(Cl)c3)n2)cc1OC | -1 | 49* | 41 | 17
CC(C)C(=O)NCCc1nc(-c2ccccc2Cl)no1 | 83* | 5 | 11 | -3
COc1cccc(C(=O)NC(=S)NCc2ccco2)c1 | -1 | / | -3 | -9
CCC(C)Cn1cnc2c(SCc3ccccn3)nc(N)nc21 (centres undefined) | -10 | / | / | /
C[C@@H]1CN([C@H](C)CO)C(=O)c2cc(NC(=O)CCN3CCOCC3)ccc2O[C@@H]1CN(C)Cc1ccc(C(=O)Nc2ccccc2N)cc1 | / | -9 | / | /
O=C(Nc1cc(F)ccc1F)N[C@H]1CC[C@@H](CCn2cc(C3CC3)nn2)O[C@H]1CO | / | 5 | / | /
COc1ccc(C(=O)N2C[C@H]3[C@@H](c4ccccc42)[C@H](CO)N3Cc2ccc3c(c2)OCO3)cc1 | / | 0 | / | /
COc1ccc(S(=O)(=O)N[C@@H]2C=C[C@H](CC(=O)NCCc3ccccc3)O[C@H]2CO)cc1 | / | -3 | / | /
CCOC(=O)N(C)C[C@H]1OCc2cn(nn2)CCCC(=O)N([C@@H](C)CO)C[C@H]1C | / | -4 | / | /
CCOC(=O)c1sc(-c2ccccc2)cc1N | 18 | 67* | -41 | -30
COc1ccc(NC(=O)CCc2nnc3ccc(N4CCC(C)CC4)nn23)cc1OC | -5 | -3 | -78 | -71*
COc1ccc(NC(=O)/C(Cl)=C(/Cl)S(=O)(=O)Cc2ccccc2)cn1 | -13 | -56 | -76 | -76*
C[C@H](CO)N1C[C@H](C)[C@@H](CN(C)Cc2ccc(C(=O)Nc3ccccc3N)cc2)Oc2c(NC(=O)c3nc4ccccc4s3)cccc2C1=O | / | 7 | / | /
O=C(C[C@@H]1C=C[C@H](NC(=O)c2cccc(F)c2)[C@H](CO)O1)NCCN1CCCC1 | / | -2 | / | /
CCOC(=O)c1ccc(NS(=O)(=O)CC)cc1 | / | / | -19 | -9
Nc1c(C(=O)NCCc2ccc(Cl)cc2)sc2ccc(S(=O)(=O)N3CCCCC3)cc12 | / | / | 63* | 36
SMILES | Vif imaging | esBAF inh | HSF-1 act | HSF1 inh
CC1=NN(C(N)=S)C(=O)C1N=Nc1cccc(C)c1 (centres undefined) | -8 | 67* | 37 | 12
Cc1noc(C)c1S(=O)(=O)Nc1ccc2c(c1)C(=O)N([C@H](C)CO)C[C@H](C)[C@H](CN(C)CC1CCCCC1)OCCCC[C@H](C)O2 | / | -1 | / | /
C[C@H]1CN([C@@H](C)CO)C(=O)c2cc(NC(=O)CCN3CCOCC3)ccc2O[C@@H]1CN(C)S(C)(=O)=O | / | -3 | / | /
Cc1ccccc1-c1cnc(C(O)c2ccccc2)[nH]1 (centres undefined) | -9 | 49* | / | /
C[C@H]1CN([C@@H](C)CO)C(=O)Cc2cc(NC(=O)Cc3cn(C)c4ccccc34)ccc2O[C@H]1CN(C)C(=O)Nc1ccc(F)cc1 | / | 6 | / | /
COc1ccc(Cl)cc1Nc1nc2ccc(C)cc2n2cnnc12 | / | 2 | 2 | -2
c1ccc(OCc2nc(-c3cccs3)no2)cc1 | 11 | 58* | 59* | 29
C[C@@H]1CN([C@@H](C)CO)C(=O)c2cc(NC(=O)NC3CCCCC3)ccc2O[C@H]1CN(C)CC1CCCCC1 | / | -1 | / | /
Cc1nn(-c2ccccc2)c(/N=C/c2ccc(O)cc2)c1-c1ccccc1 | -16 | ? | 56* | 28
Cc1oc(C(=O)O)cc1COc1ccc2c3c(c(=O)oc2c1C)CCC3 | 4 | 1 | -69 | -60*
N#C/C(=C\c1ccc2c(c1)OCCO2)C(=O)Nc1ccc(C(=O)O)cc1 | 6 | 61* | -16 | -2
CC1(C(=O)OCC(=O)c2c[nH]c3ccccc23)CC1(Cl)Cl (centres undefined) | 1 | 46* | 20 | 7
O=C(Nc1ccc(Cl)cc1)OCc1ccccn1 | -1 | 77* | 57* | 42
Clc1ccc(-c2csc(Nc3ccccc3)[n+]2Cc2ccco2)c(Cl)c1 | -15 | / | 92* | 113
C[C@H]1CN([C@@H](C)CO)C(=O)c2cc(NS(=O)(=O)c3ccccc3)ccc2O[C@@H]1CN(C)C | / | 2 | / | /
C[C@H]1CN([C@@H](C)CO)S(=O)(=O)c2ccc(C#Cc3ccc(F)cc3)cc2O[C@@H]1CN(C)C | / | -7 | / | /
O=C(C[C@@H]1CC[C@@H]2[C@H](COC[C@@H](O)CN2Cc2ccc(F)cc2)O1)N1CCc2ccccc2C1 | / | 1 | / | /
C[C@@H]1CN([C@H](C)CO)C(=O)c2cccc(NC(=O)NC3CCCCC3)c2O[C@@H]1CN(C)C(=O)NC1CCCCC1 | / | 6 | / | /
C=CCn1c(SCC(=O)NC2CCCC2)nc2scc(-c3ccco3)c2c1=O | -23 | 7 | 61* | 13
C[C@H]1CN([C@@H](C)CO)C(=O)c2cc(NC(=O)Cn3cnnn3)ccc2O[C@@H]1CN(C)S(=O)(=O)c1ccc(F)cc1 | / | -1 | / | /
CN=c1scc(-c2ccccc2F)n1/N=C/c1ccc(O)c(O)c1O | 14 | -78 | -69 | -65*
C[C@@H]1CCCCO[C@@H](CN(C)CC2CCCCC2)[C@H](C)CN([C@H](C)CO)C(=O)c2cc(NC(=O)NC3CCCCC3)ccc2O1 | / | 0 | / | /
COc1ccc(C2=Nn3c(nnc3-c3ccccc3OC)SC2)cc1OC | 55* | -7 | -17 | -16
Cc1noc(C)c1NC(=O)Nc1ccc2c(c1)CC(=O)N([C@@H](C)CO)C[C@@H](C)[C@H](CN(C)S(=O)(=O)c1ccccc1)O2 | / | 1 | / | /
CCOC(=O)c1sc(N/N=C/c2ccccc2)nc1C | -3 | / | -6 | -2
Cc1ccc(OCc2ccc(C(=O)NCC3CCCO3)cc2)cc1 (centres undefined) | 1 | / | 13 | 5
O=C(NC(=S)NCCc1ccccc1)c1ccccc1F | -2 | -1 | 42 | 25
